Most compounds without a hit are left out; they make up all but 2.5% or so of the library.
Mcl1-Noxa inh: Mcl-1/Noxa interaction inhibition; TR-FRET Mcl-1/Noxa peptide binding, 2 h; inhibition, % at 21.7 µM; hit rate 1.5% among 220,000; AID 1022;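 active = compounds that cut the protein-peptide binding signal by more than 50% relative to plate controls in a single-dose test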;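 note: His-tagged Mcl-1 with rhodamine Noxa BH3 peptide and terbium anti-His antibody; 0% = Mcl-1 plus Noxa peptide wells and 100% = peptide-only wells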
Target sequence (Q07820 whole entry, looked up): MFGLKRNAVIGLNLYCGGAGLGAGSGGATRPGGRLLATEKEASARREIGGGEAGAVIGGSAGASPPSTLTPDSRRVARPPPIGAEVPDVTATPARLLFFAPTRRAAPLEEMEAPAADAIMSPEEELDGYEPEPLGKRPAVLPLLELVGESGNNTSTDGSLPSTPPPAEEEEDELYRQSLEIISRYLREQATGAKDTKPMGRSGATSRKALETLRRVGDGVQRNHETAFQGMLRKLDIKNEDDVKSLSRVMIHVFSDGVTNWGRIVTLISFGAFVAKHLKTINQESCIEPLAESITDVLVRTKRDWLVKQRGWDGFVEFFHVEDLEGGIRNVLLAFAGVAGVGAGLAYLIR
14-3-3 Bad PPI: disrupts binding of bovine 14-3-3 zeta to phospho-Bad peptide; P63103; TR-FRET 14-3-3zeta/Dy647-pBad peptide displacement, 1 h; inhibition, % at 21.7 µM; hit rate 0.71% among 220,000; AID 781;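 active = inhibition above about 70%, limit read from the data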;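 note: 0% = full 14-3-3 plus peptide FRET controls and 100% = background without 14-3-3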
Target sequence (P63103 whole entry, looked up): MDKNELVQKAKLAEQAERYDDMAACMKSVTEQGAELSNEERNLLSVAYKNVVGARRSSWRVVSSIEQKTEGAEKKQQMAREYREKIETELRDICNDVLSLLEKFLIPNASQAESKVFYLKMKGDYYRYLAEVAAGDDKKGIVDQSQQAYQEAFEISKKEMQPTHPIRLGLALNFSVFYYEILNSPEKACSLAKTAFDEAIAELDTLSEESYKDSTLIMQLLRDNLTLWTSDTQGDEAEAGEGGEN
Bim-Mcl-1: disrupts Bim peptide binding to human Mcl-1; inhibition, % at 10 µM; hit rate 0.1% among 190,000; Bead-based flow cytometry, Bim peptide-Mcl-1 binding; Q07820; in the data active = inhibition above about 40%;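 note: 0% = no compound tracer wells and 100% = peptide blocker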
MCL1 BIM primary: inhibitors of human MCL1 binding to BIM-BH3 peptide; Q07820; GST-MCL1 / FITC-Bim-BH3 fluorescence polarization; inhibition, % at 10.9 µM; hit rate 0.68% among 320,000; AID 2057;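 active = inhibition above the mean inhibition of all tested compounds plus 3 SD, set per campaign, cut at about 40% in these data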;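 note: 0% = DMSO wells and 100% = unlabeled Bim-BH3 peptide control; higher means more loss of mP so more displacement of Bim peptide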
Mcl1 Bid PPI: Mcl-1/Bid interaction inhibition; inhibition, % at 21.7 µM; TR-FRET Mcl-1/Bid-Dy647 peptide binding, 1536-well; hit rate 0.97% among 220,000; Q07820; AID 1021;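 active = compounds that cut the binding signal by more than half at the single screening dose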;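 note: His-tagged Mcl-1 with europium anti-His antibody binding Bid BH3 peptide; 0% = Mcl-1 plus peptide wells and 100% = peptide-only wells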
* = called active by the depositor; x = not tested or not shown; [ ] = dose if it differs, or a comment.

SMILES	Mcl1-Noxa inh	14-3-3 Bad PPI	Bim-Mcl-1	MCL1 BIM primary	Mcl1 Bid PPI
CC1CC(C)CN(C2CCN(Cc3cccnc3)CC2)C1 (stereo not given)	17	79*	-2	7	29
CCN(CC)c1ccc(NC2=C(Cl)C(=O)c3ccccc3C2=O)cc1	89*	3	-2	11	7
CCn1nnnc1NCc1cccn1C	1	0	-2	11	-19
CC1(C)CC(=O)CC(=NCC(=O)O)C1	66*	8	0	3	-7
Cc1cc(C)c(C)c(S(=O)(=O)N2CCN(c3ccccn3)CC2)c1C	x	x	x	2	x
CC(=O)c1ccc(NC(=O)CC2Nc3cccc4cccc(c34)NC2=O)cc1 (stereo not given)	83*	-8	-1	14	-35
COc1cc(OC)cc(C(=O)NCC(=O)N2CCCCC2)c1	13	-1	0	-3	63*
CCC(=O)N1CCc2cc(S(=O)(=O)NCCC(=O)NCc3ccc(F)cc3)ccc21	x	x	x	2	x
COc1ccc(NC(=O)NCCN2CCN(c3cc(OC)ccc3OC)CC2)cc1	x	x	x	14	x
COC(=O)CCCCCCCCCCN1CCCCC1	8	-3	-2	-1	4
COc1ccc([N+](=O)[O-])cc1NC(=O)CSc1nccc(C)n1	57*	-16	1	8	-13
c1ccc(-c2noc(CN3CCN(c4ccccc4)CC3)n2)cc1	-12	3	0	6	-43
CN1CCN(c2cc(N3CCN(C(=O)c4ccco4)CC3)c3c4c(onc24)-c2ccccc2C3=O)CC1	x	x	x	43*	x
Cc1nc(=O)c(-c2ccccc2)c(C)n1CCCO	-6	90*	0	-9	-17
COc1cccc(C(Nc2ccccn2)c2oc(CO)cc(=O)c2O)c1 (stereo not given)	74*	-12	0	26	27
Cc1ccccc1C(=O)N1CCN(c2ccc(NC(=O)c3ccc4c(c3)OCO4)cc2)CC1	21	-2	0	2	-41
CCOc1ccc(OCC)c(NC(=O)CN2CCN(c3cccc(C)c3)CC2)c1	24	42	-5	1	46
O=C(NCc1ccccc1)c1sc(=S)n2c1[nH]c(=O)c1ccccc12	52*	35	1	15	-21
O=C(CCl)N1CCN(S(=O)(=O)c2ccc3ccccc3c2)CC1	x	x	x	3	x
O=[N+]([O-])c1ccc(CSc2nc3ccccc3o2)cc1	10	10	-3	3	-1
Oc1cccc(Nc2nc(O)c(/C=C3\C=Nc4ccccc43)s2)c1	62*	73*	x	-107	-55
NC(=O)c1ccsc1NC(=O)COc1ccccc1	29	-2	0	43*	-4
Cc1cc2cc3c(cc2nc1SCC(=O)O)OCCO3	2	5	-4	4	6
Cc1cc2nc(C3CCCN(C(=S)Nc4ccccc4)C3)[nH]c2cc1C (stereo not given)	8	5	-9	12	-28
O=C(c1c[nH]c2ccc(S(=O)(=O)N3CCOCC3)cc2c1=O)N1CCCC1	20	-2	-3	2	-12
SMILES	Mcl1-Noxa inh	14-3-3 Bad PPI	Bim-Mcl-1	MCL1 BIM primary	Mcl1 Bid PPI
O=C(c1cc2c(s1)CCCC2)N1CCN(Cc2ccc3c(c2)OCO3)CC1	10	42	1	6	24
O=C1C(C2=NC(C(=O)O)C3C(=O)N(c4ccc(Cl)cc4)C(=O)C23)=C(O)c2ccccc21 (stereo not given)	63*	-4	-1	-1	-21
Cc1ccc(C2C(C#N)=C(N)SC(N)=C2C#N)cc1	x	-7	-5	x	-26
O=C(NC1CC1)c1cc(Cl)ccc1[N+](=O)[O-]	71*	17	-2	6	-121
Cn1cc(C(=O)N/N=C/c2c(O)ccc3ccccc23)ccc1=O	58*	-33	-2	-2	-86
CCN1C(=O)CC(n2c(C)nc3ccccc32)C1=O (stereo not given)	-10	-6	0	-1	-2
O=C1NC(c2ccc(Cl)cc2)Nc2ccccc21 (stereo not given)	15	-4	3	-9	-49
NS(=O)(=O)c1ccc(C(=O)Nc2ccc(-c3nc4cccnc4s3)cc2)cc1	49	8	x	1	52*
COCCn1c(SCC(=O)Nc2ccc(C(C)=O)cc2)nc2c([nH]c3ccccc32)c1=O	x	x	x	-1	x
CS(=O)(=O)c1ccc2c(c1)sc1nc(=O)c(/C=C3/C=CC(=O)C(O)=C3)c(N)n12	90*	60	x	-10	6
O=C(CCC(=O)Nc1ccc(Cl)cc1Cl)N/N=C/c1ccc([N+](=O)[O-])o1	7	-5	2	7	-60
COc1ccc(NC(=O)CSc2ncnc3c2sc2ccccc23)c(OC)c1	79*	18	1	2	16
c1ccc(CSc2ncnc3ccccc23)cc1	-10	-4	4	0	-19
CCOC(=O)c1oc2cc(O)c(CC)cc2c(=O)c1-c1cscn1	11	-18	0	-2	-47
CCc1ccc(S(=O)(=O)/N=C2\C=CC(=O)c3ccccc32)cc1	87*	-3	1	19	-12
CCOC(=O)c1c(C)oc2c1c(CN1CCN(CCO)CC1)c(O)c1ccccc12	95*	38	0	x	56*
COc1cc([N+](=O)[O-])ccc1N1C(=O)C2C3C=CC(C4CC34)C2C1=O (stereo not given)	4	4	-1	2	7
Cc1cc(C)cc(C(=O)N/N=C/c2ccoc2)c1	x	x	x	1	x
CCOc1ccc(/C=N/n2cc(-c3ccccc3)[nH]c2=S)cc1	53*	5	-9	-8	-19
CCCCn1nc(NC(=O)COC)c2cc3cc(OC)ccc3nc21	x	x	x	-4	x
CC(C)Cn1c(N)c(C(=O)CCl)c(=O)n(C)c1=O	11	1	-5	2	1
CN(C)S(=O)(=O)c1ccc(NC(=O)c2c(F)cccc2Cl)cc1	-4	-3	-1	1	-8
COc1ccc(CCNC(=O)CCNS(=O)(=O)c2ccc3c(c2)CCN3C(C)=O)cc1OC	-7	-6	-3	2	58*
Cc1ccc2oc(=O)c3cnn(CC(=O)NC4CCCCC4C)c3c2c1 (stereo not given)	-6	-8	0	9	65*
COc1cc(/C=C2\SC(=Nc3ccc(O)cc3)NC2=O)cc(OC)c1O	62*	-1	0	21	-31
O=c1nc2c(O)cccn2c2c1c(=O)[nH]c1ccccc12	61*	2	21	x	-83
COc1ccc(N=C2NC(=O)/C(=C\C=C\c3ccco3)S2)cc1	82*	-9	6	x	-36
Fc1ccc(N2CCN(C3CCC(c4ccccc4)CC3)CC2)cc1 (stereo not given)	x	x	x	5	x
CCCCNC(=O)NS(=O)(=O)c1ccc(NC(=O)C(NC(N)=O)C(C)CC)cc1 (stereo not given)	9	1	x	8	-37
CC(=O)N1CCc2cc(S(=O)(=O)NC(C(=O)Nc3nc(C)cs3)C(C)C)ccc21 (stereo not given)	14	-5	0	-1	-13
